12-LOX inh: Primary qHTS assay for inhibitors of human arachidonate 12S-lipoxygenase (ALOX12): Round 2 | AID 1671190, 2021 | purified 12hLO, xylenol orange hydroperoxide absorbance | Polyunsaturated fatty acid lipoxygenase ALOX12 (Homo sapiens), P18054 | actives 1.1% (n = 580,000) | Potency, µM (top dose mostly 108 µM), inactives show at the top dose activity change, negative = inhibition, actives largely listed as inhibitors; further: potency means the concentration at half of the fitted maximal effect; on the % scale 0 is the no-effect control and ±100 the full control effect
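Hydroperoxide product was detected by ferrous iron/xylenol orange as the 573 to 405 nm absorbance ratio. Arachidonic acid at 40 uM (final) was turned over for 30 min at room temperature by 150 nM human 12hLO, pH 7.0 Hepes buffer, after 15 min compound preincubation.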
A549 viability: Nrf2 qHTS screen for inhibitors: counterscreen for cytotoxicity; actives 0.16% (n = 390,000); A549 ARE-Fluc cells, CellTiter-Fluor viability, 18-24 h; Potency, µM (series often up to 46 µM), for the others: at the highest dose activity change, negative = cytotoxicity, hits mostly inhibitors; AID 504648, 2011; further: potency means the concentration at half of the fitted maximal effect; on the % scale 0 is the no-effect control and ±100 the full control effect
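Cytotoxicity counterscreen: CellTiter-Fluor fluorescence was measured in A549 ARE_Fluc cells after 18-24 h of compound exposure in a concentration series. The subsequent BugLite luminescent read reports ARE-luciferase activity.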
Nrf2 inh: Nrf2 qHTS screen for inhibitors; Potency, µM (top dose mostly 46 µM), for the others: at the top dose activity change, negative = inhibition, usual class: inhibitors; A549 ARE-Fluc reporter, luciferase luminescence, 18-24 h; actives 2.1% (n = 360,000); AID 504444, 2011; further: potency means the concentration at half of the fitted maximal effect; on the % scale 0 is the no-effect control and ±100 the full control effect; nearly all actives have a fitted effect of over 60% in size
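Two sequential reads on A549 ARE_Fluc cells exposed to compound for 18-24 h: a CellTiter-Fluor fluorescence read for viability, then a luciferase luminescence read for Nrf2/ARE activity.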
LDHA inh: qHTS assay for inhibitors of human lactate dehydrogenase; L-lactate dehydrogenase A chain (Homo sapiens), P00338; purified LDHA, NADH/diaphorase-resazurin fluorescence; active compounds read low; activity change, % (values are at about 110 or 230 µM); actives 0.15% (n = 480,000); AID 1347041, 2019; in the data active means activity change below about -30%; inconclusive means mostly about -25% to -30%;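 further: plate controls were DMSO wells for no effect and wells without enzyme for full effect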
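LDH5 2 nM; NADH 0.06 mM, pyruvate 0.2 mM; 200 mM Tris pH 7.4, EDTA, Tween-20; 5 min RT. Detection: diaphorase 0.133 mg/mL + resazurin 37 µM, fluorescence ex540/em590 at 0 and 20 min; normalized to enzyme-free and DMSO wells.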
Nrf2 ARE act: qHTS of Nrf2 Activators; AREc32 ARE-luciferase reporter (MCF7-derived line), luminescence, 24 h; Potency, µM (series often up to 46.1 µM), for inactives: top-dose activation, actives largely listed as activators; actives 0.31% (n = 410,000); further: potency means the concentration at half of the fitted maximal effect; % of control where 0% means no effect; nearly all actives have a fitted effect of over 65% in size
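AREc32 cells carrying an ARE-driven firefly luciferase, 1000 cells/well in OPTI-MEM with 5% FBS, dosed after overnight attachment and incubated 24 hr at 37 deg C. Steady-Glo luminescence read after 30 min at RT.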
ERG-DNA inh: qHTS for Small Molecule Inhibitors of the ERG Ets/DNA interaction; Transcriptional regulator ERG (Homo sapiens), P11308; Potency, µM (highest dose often 76.9 µM), inactives show at the top dose FP activity, negative = inhibition, usual class: inhibitors; fluorescence polarization, His-ERG Ets domain / labelled DNA; actives 0.028% (n = 370,000); AID 624246, 2012; active means well fitted inhibition curve with a large enough effect in the polarisation, with a control signal flat; inconclusive means small, poorly fitted or top-dose-only effect, or effect the other way, or a change in a side signal; inactive means no such curve, though single readings can be large or run the other way; the % refers to the polarisation;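 further: polarization taken with two DNA probes labelled with fluorescein and Texas red; potency means the concentration at half of the fitted maximal effect; % of control where 0% means no effect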
Target sequence (P11308 whole entry, looked up, the tested form may be a part): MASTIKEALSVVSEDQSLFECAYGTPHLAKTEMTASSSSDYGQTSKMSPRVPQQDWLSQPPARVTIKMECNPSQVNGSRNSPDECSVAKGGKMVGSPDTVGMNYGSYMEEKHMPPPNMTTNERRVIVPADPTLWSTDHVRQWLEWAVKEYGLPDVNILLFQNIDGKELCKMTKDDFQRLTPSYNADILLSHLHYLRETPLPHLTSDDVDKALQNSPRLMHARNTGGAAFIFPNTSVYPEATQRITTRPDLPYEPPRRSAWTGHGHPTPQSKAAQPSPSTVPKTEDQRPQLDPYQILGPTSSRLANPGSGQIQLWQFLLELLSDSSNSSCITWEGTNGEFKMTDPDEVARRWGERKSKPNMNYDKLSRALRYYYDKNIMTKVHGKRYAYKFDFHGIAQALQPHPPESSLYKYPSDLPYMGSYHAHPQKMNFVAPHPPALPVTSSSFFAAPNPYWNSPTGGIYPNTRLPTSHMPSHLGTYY
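His-tagged ERG Ets domain (1 uM in the protein solution; 300mM KCl, 50mM Tris-HCl, 1mM EDTA, 1mM DTT, pH 7.5) received compound, then a probe mix of 5 nM fluorescein-DNA and 100nM Texas-615-DNA. Fluorescence polarization was read for both dyes.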
* = called active by the depositor; i = inactive; ? = inconclusive; nt = no result given; [ ] = dose if it differs, or a comment. Compounds with a hit are over-represented: about 2.7% of the library has one in this group of screens. Unless noted, the call rests on the fitted dose curve; in most records, active means well fitted curve in the direction sought with a large enough effect; inconclusive means small, poorly fitted or top-dose-only effect, or another doubt; inactive means no such curve, though single readings can be large; an effect the other way counts as inactive or inconclusive.

SMILES | 12-LOX inh | A549 viability | Nrf2 inh | LDHA inh | Nrf2 ARE act | ERG-DNA inh
O=C(N/N=C/c1ccc([N+](=O)[O-])o1)c1ccncc1 | 0.0% | ? | ? | 5.2 | 24.7% | 1.1%
O=C(c1ccc(S(=O)(=O)Cc2ccccc2F)c([N+](=O)[O-])c1)N1CCCCCC1 | 6.5% | ? | ? | 0.8 | ? | -1.4%
COc1cccc(CCC(=O)NCCn2ccn3nc(-c4cccc(OC)c4)cc3c2=O)c1 | 25.9% | nt | nt | nt | nt | nt
CCCSC1=N/C(=C\c2ccc([N+](=O)[O-])o2)C(=O)S1 | 39.8µM* | ? | 6.2% | 1.3 | 0.3% | 6.2%
C/C(Cl)=C\C[N+]1(C/C=C(\C)Cl)CCCCC1 | ? | nt | nt | -8.7 | nt | nt
O=C(O)c1cccc(S(=O)(=O)NNc2ccccc2C(F)(F)F)c1 | 15.8µM* | -0.2% | 3.0% | 26.4 | 0.2% | 2.5%
COc1cccc(Nc2nc(N)c(C(=O)c3cc(C)c(C)cc3C)s2)c1 | ? | nt | nt | -2.1 | nt | nt
CCCCOC(=O)c1ccc(NS(=O)(=O)c2c(C)nc3scc(C)n3c2=O)cc1 | -24.3% | -8.6% | 16.4µM* | -7.9 | 5.6% | 0.3%
O=c1[nH]c(Nc2ccccc2)cc2cc(Br)ccc12 | 15.8µM* | -13.5% | ? | 12.2 | 5.7% | 8.8%
CCN(Cc1cc2ccccc2[nH]c1=O)S(=O)(=O)c1ccc(C)cc1 | -20.0% | nt | nt | -4.8 | nt | nt
CC(=O)N1CCN(c2oc(/C=C/c3ccccc3)nc2C#N)CC1 | ? | nt | nt | 1.3 | nt | nt
O=C(OCCC12CC3CC(CC(C3)C1)C2)c1ccc(NCc2cc(O)ccc2O)cc1 | 5.62µM* | ? | ? | 20.7 | ? | nt
Cc1nc2ccccc2c(C)c1C(=O)c1ccc(Cl)cc1 | 7.94µM* | nt | nt | 7.0 | nt | nt
c1csc(-c2ccc3ccccc3n2)c1 | 0.6% | 0.1% | ? | 2.9 | 17.8µM* | -12.0%
COc1cc(OC)c(CC2C(=O)Nc3ccc(Br)cc32)c(OC)c1 (stereo not drawn) | -24.7% | nt | nt | 24.7 | nt | nt
COc1ccc2[nH]c(C)c(C(=O)CN3CCC(Cc4ccccc4)CC3)c2c1 | 25.1µM* | nt | nt | -2.5 | nt | nt
CCOCCCNC(=O)c1ccoc1 | ? | nt | nt | 0.3 | nt | nt
CCCCn1c(=O)[nH]c(=O)c2c1nc(-c1ccc(OC)c(OCc3ccccc3)c1)n2C | ? | nt | nt | -16.7 | nt | nt
CCOC(=O)C1CCCN(S(=O)(=O)CCNC(=O)c2cccc(OC)c2)C1 (stereo not drawn) | -18.6% | -2.4% | 18.4µM* | 7.4 | 0.6% | 9.0%
C=CC(=O)N1C/C(=C/c2ccc(F)cc2)C(=O)/C(=C\c2ccc(F)cc2)C1 | 7.94µM* | ? | ? | -6.0 | -2.4% | nt
Cc1ccc(NC(=O)COc2ncnc3ccc(Br)cc23)c([N+](=O)[O-])c1 | ? | nt | nt | -3.1 | nt | nt
Cc1ccnc(NC(c2ccccc2F)c2ccc3cccnc3c2O)c1 (stereo not drawn) | 22.4µM* | 0.0% | ? | -2.1 | -1.1% | -2.1%
CC(C)Cn1cc(NC(=O)Nc2cccc(C(F)(F)F)c2)c2ccccc2c1=O | 7.08µM* | -19.7% | 23.1µM* | 7.1 | 2.3% | -1.8%
CCN(CC)c1ccc2c(-c3ccc(S(=O)(=O)O)cc3S(=O)(=O)[O-])c3ccc(=[N+](CC)CC)cc-3oc2c1 | nt | 11.6µM* | ? | -231.6* | -0.5% | i
O=c1[nH]c(=O)n(-c2ccc(F)cc2)c2c1C(C(F)(F)F)(C(F)(F)F)N=C(c1ccc(F)cc1)N2 | 2.0% | ? | 16.4µM* | -12.9 | 4.5% | -3.8%
SMILES | 12-LOX inh | A549 viability | Nrf2 inh | LDHA inh | Nrf2 ARE act | ERG-DNA inh
O=C1C=C(c2cccc(Cl)c2)C[C@@H](c2ccc(Cl)cc2)C1 | 4.1% | -1.2% | ? | -4.0 | 0.0% | -9.9%
O=C(O)c1cccc(Nc2nc3ccccc3nc2NS(=O)(=O)c2ccc(Br)cc2)c1 | 12.6µM* | nt | nt | 3.7 | nt | nt
Cc1ccc(S(=O)(=O)N2CC(c3nc(-c4ccncc4)no3)C2)cc1Cl | 35.0% | nt | nt | nt | nt | nt
Oc1ccccc1/C=N/n1c(COc2ccccc2)n[nH]c1=S | 19.7% | 0.2% | -9.8% | -4.0 | 0.1% | 28.2µM*
CN(C)CCCn1c(-c2cccc(OC(F)(F)C(F)F)c2)n[nH]c1=S | ? | nt | nt | 1.4 | nt | nt
COc1ccc(C(CNC(=O)c2ccc(Cl)c(S(=O)(=O)N3CCCC3)c2)N2CCCC2)cc1 (stereo not drawn) | 218.7% | 1.5% | -3.9% | -9.8 | -0.2% | -4.0%
CCCC(=O)C1=C(O)C(c2cccc(Oc3ccccc3)c2)CCC1=O (stereo not drawn) | -7.9% | ? | 18.4µM* | 2.4 | 0.1% | -9.3%
Cc1ccc(S(=O)(=O)N/N=C/c2ccccc2O)cc1[N+](=O)[O-] | 6.2% | -0.5% | -15.3% | -6.7 | -0.3% | 9.5%
O=C(Nc1ccc(-n2cc(Br)cn2)cc1)c1ccncc1 | 14.7% | -10.0% | 25.9µM* | -6.5 | 2.8% | -8.8%
Cc1cc(NC(=O)Nc2nnc(N(C)C3CCCCC3)s2)ccc1Br | 2.2% | -11.2% | 25.9µM* | -17.0 | 0.5% | 5.2%
FC(F)(F)C1(C(F)(F)F)C2C=CC(C2)N1c1ncccn1 (stereo not drawn) | -23.2% | nt | nt | 0.3 | nt | nt
O=C(CCN1C(=O)/C(=C\C=C\c2ccccc2)SC1=S)Nc1ccc(C(=O)O)cc1 | 31.6µM* | -2.9% | 2.6% | 4.3 | 12.4% | 37.1%
O=C(Nc1ccccn1)c1ccc(Cl)c([N+](=O)[O-])c1 | ? | -10.7% | ? | -0.4 | 10µM* | 4.4%
COc1cccc(C2C(C(=O)Nc3nc4ccccc4s3)=C(C)NC3=C2C(=O)CC(C)(C)C3)c1OC (stereo not drawn) | ? | -15.3% | 16.4µM* | -2.8 | -0.8% | -6.1%
CC(=O)Nc1ccc(S(=O)(=O)NCCSCc2cccc(Cl)c2)cc1 | -20.2% | 0.9% | -26.2% | 0.5 | 0.5% | 1.8%
CCCOC(=S)N/C(=N\S(=O)(=O)c1ccccc1)c1ccccc1 | 35.5µM* | 8.4% | nt | -3.2 | -1.0% | 13.0%
